# Data published in article PMC7862700, “An all-to-all approach to the identification of sequence-specific readers for epigenetic DNA modifications on cytosine”.
# What was measured:
# Assay in all cases: DAPPL (digital affinity profiling via proximity ligation, sequencing); 10 mM Tris-HCl pH 7.5, 50 mM NaCl, 1 mM DTT, 4% glycerol, room temperature, 30 min; GST-TFs on glutathione beads, 16-mer random dsDNA library, 0.1% formaldehyde crosslink after washing; high values mean tight binding
# [1] = biological target: T1, FEV (Homo sapiens, UniProt Q99581 1-238); settings: protein: recombinant; tags: N-terminal GST; dsDNA, one strand shown
# T1 sequence: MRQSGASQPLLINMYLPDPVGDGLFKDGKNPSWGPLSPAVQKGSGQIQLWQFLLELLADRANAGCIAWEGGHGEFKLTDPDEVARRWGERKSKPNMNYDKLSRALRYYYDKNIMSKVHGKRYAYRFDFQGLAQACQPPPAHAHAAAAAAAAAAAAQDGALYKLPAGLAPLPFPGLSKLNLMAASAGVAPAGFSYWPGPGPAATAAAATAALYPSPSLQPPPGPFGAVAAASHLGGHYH
# How it was run: (§1)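 In yeast, human transcription factors were expressed with a GST fusion, then pulled down on glutathione beads and given DNA barcodes. Pooled with a tag-only sample, they were exposed to 200 nmole of a 16-mer random double-stranded DNA library (Tris/NaCl/DTT/glycerol buffer, room temperature, 30 min), washed, crosslinked with 0.1% formaldehyde, proximity-ligated using BsaI/T4 ligase for 1 h at 37 °C, PCR-amplified and read on an Illumina NextSeq500. Each hexamer's frequency of reads for a factor, divided by the matching frequency for the tag-only sample, gives the binding signal.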
# [2] = biological target: ETV5 (Homo sapiens, UniProt P41161 1-510); settings: protein: recombinant; tags: N-terminal GST; dsDNA, one strand shown
# ETV5, sequence (P41161 whole entry): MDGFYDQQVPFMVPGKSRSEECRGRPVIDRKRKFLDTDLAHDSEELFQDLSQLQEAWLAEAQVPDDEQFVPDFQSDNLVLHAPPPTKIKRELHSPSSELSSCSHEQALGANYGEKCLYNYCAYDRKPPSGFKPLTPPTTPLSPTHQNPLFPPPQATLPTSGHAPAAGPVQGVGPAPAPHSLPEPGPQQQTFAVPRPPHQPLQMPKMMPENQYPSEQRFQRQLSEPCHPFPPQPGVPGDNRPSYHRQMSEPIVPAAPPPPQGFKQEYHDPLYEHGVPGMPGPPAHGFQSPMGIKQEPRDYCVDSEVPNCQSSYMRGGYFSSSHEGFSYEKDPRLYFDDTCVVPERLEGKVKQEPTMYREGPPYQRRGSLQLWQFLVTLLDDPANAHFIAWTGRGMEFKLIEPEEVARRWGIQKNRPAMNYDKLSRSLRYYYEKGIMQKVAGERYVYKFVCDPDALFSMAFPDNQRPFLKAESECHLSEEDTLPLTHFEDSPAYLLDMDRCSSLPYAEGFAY
# How it was run: as §1
# [3] = biological target: HSF1 (Homo sapiens, UniProt Q00613 1-529); settings: protein: recombinant; tags: N-terminal GST; chain copies: 3; dsDNA, one strand shown
# HSF1, sequence (Q00613 whole entry): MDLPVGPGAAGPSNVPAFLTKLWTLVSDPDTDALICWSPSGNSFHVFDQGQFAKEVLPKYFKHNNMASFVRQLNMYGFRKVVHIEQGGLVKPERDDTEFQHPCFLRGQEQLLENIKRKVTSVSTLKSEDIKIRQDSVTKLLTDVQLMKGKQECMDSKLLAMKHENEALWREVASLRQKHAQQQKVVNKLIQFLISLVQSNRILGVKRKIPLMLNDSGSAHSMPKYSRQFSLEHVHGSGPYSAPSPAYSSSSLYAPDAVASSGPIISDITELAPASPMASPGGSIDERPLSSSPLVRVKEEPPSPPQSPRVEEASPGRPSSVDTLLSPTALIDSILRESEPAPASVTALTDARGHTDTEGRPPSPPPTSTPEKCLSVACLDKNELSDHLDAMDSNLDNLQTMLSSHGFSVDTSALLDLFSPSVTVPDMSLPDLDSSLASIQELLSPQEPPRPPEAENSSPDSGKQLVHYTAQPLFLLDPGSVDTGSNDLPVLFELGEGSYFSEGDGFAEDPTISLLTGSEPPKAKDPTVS
# How it was run: as §1
# [4] = biological target: T2, SPIC (Homo sapiens, UniProt Q8N5J4 1-248); settings: protein: recombinant; tags: N-terminal GST; dsDNA, one strand shown
# T2 sequence: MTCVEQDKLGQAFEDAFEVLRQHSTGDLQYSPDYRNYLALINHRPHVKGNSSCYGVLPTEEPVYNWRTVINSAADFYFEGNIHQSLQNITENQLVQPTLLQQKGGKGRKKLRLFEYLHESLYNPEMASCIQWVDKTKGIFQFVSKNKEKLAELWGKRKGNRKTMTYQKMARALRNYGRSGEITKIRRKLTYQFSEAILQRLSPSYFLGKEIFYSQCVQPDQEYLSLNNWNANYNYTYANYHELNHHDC
# How it was run: as §1
# [5] = biological target: ELF4 (Homo sapiens, UniProt Q99607 1-663); settings: protein: recombinant; tags: N-terminal GST; dsDNA, one strand shown
# ELF4, sequence (Q99607 whole entry): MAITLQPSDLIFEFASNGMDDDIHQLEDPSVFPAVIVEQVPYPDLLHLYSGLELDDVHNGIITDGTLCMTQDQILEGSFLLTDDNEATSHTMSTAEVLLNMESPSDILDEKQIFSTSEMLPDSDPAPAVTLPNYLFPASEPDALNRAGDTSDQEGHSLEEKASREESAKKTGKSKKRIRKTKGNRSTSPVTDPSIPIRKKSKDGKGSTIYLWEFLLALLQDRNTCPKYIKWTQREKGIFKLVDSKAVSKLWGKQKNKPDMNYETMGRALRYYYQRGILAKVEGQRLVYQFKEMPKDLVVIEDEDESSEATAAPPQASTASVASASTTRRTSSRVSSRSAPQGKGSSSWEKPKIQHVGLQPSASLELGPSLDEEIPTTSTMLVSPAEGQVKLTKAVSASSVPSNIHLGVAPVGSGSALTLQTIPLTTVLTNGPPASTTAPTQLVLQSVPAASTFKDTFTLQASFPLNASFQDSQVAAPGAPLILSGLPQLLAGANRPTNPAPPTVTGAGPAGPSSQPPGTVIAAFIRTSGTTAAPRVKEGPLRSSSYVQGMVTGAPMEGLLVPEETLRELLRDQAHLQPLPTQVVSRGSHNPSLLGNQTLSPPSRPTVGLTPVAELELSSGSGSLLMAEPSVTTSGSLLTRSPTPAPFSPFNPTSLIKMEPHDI
# How it was run: as §1
# [6] = biological target: T3, ELK4 (Homo sapiens, UniProt P28324-2 1-405); settings: protein: recombinant; tags: N-terminal GST; dsDNA, one strand shown
# T3 sequence: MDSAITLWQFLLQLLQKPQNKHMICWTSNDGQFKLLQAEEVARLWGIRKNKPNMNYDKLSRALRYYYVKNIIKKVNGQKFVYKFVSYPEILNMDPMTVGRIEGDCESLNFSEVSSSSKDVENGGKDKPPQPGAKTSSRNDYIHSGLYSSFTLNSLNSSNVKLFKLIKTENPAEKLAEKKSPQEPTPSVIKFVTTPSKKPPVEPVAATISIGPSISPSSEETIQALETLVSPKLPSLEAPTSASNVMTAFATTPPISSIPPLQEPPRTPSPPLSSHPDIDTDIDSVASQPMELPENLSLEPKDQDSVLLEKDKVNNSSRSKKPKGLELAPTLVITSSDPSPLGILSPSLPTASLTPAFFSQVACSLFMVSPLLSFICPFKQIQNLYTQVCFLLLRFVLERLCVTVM
# How it was run: as §1
# [7] = biological target: T4, ETV2 (Homo sapiens, UniProt O00321 1-342); settings: protein: recombinant; tags: N-terminal GST; dsDNA, one strand shown
# T4 sequence: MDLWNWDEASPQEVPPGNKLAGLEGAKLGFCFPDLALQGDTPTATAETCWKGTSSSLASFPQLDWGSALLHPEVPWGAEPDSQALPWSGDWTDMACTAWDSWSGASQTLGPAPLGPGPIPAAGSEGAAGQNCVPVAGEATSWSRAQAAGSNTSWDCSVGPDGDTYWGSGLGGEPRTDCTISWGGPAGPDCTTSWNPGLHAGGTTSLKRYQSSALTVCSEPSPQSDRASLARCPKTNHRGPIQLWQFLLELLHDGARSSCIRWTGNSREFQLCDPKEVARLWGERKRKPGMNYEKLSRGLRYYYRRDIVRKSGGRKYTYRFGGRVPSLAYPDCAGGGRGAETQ
# How it was run: as §1
# [8] = biological target: T5, ELF3 (Homo sapiens, UniProt P78545 1-371); settings: protein: recombinant; tags: N-terminal GST; dsDNA, one strand shown
# T5 sequence: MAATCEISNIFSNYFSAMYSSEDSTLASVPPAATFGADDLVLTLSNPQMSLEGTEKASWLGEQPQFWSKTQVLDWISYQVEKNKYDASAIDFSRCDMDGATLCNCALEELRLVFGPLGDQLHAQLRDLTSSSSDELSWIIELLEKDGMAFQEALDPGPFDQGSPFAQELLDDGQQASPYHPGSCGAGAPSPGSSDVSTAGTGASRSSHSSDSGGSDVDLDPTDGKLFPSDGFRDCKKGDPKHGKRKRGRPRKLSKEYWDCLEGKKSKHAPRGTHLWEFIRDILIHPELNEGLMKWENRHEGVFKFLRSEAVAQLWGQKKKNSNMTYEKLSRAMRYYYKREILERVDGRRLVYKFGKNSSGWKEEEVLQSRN
# How it was run: as §1
# [9] = biological target: CRX (Homo sapiens, UniProt O43186 1-299); settings: protein: recombinant; tags: N-terminal GST; dsDNA, one strand shown
# CRX, sequence (O43186 whole entry): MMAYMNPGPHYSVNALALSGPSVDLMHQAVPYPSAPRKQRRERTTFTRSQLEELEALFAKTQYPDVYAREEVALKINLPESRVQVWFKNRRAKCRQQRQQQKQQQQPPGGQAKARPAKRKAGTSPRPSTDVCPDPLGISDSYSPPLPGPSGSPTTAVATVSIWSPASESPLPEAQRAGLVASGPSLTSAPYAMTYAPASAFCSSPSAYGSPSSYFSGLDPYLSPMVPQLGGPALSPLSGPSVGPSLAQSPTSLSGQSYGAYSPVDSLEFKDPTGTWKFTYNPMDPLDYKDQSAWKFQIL
# How it was run: as §1
# [10] = biological target: ETV1 (Homo sapiens, UniProt P50549 1-477); settings: protein: recombinant; tags: N-terminal GST; dsDNA, one strand shown
# ETV1, sequence (P50549 whole entry): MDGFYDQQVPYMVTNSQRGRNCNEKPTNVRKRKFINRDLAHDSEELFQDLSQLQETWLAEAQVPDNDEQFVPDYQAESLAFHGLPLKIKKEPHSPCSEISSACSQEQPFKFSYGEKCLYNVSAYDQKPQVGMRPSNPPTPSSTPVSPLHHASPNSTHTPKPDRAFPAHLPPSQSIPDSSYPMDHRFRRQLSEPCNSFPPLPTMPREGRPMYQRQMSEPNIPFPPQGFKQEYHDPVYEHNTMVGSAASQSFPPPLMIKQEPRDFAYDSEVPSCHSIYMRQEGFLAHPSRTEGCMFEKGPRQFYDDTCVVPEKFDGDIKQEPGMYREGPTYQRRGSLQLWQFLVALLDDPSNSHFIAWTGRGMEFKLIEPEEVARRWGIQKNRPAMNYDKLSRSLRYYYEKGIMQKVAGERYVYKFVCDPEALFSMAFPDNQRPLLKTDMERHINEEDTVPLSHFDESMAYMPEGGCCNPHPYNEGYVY
# How it was run: as §1
# [11] = biological target: T6, ERF (Homo sapiens, UniProt P50548 1-548); settings: protein: recombinant; tags: N-terminal GST; dsDNA, one strand shown
# T6 sequence: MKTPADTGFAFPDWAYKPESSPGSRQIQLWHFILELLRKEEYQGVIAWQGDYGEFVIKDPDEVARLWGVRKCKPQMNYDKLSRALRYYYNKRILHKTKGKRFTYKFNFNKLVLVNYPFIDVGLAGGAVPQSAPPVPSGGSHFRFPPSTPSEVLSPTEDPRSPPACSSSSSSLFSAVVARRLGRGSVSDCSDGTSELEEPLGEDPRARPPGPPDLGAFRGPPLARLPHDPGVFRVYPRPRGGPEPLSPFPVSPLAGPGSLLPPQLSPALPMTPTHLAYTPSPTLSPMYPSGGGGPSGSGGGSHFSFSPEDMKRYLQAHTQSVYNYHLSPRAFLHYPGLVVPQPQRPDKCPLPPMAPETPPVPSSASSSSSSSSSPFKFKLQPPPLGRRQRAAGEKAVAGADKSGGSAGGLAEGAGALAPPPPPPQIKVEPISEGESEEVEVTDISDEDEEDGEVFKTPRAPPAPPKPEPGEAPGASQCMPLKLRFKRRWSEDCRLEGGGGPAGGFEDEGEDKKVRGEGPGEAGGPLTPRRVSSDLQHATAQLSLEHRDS
# How it was run: as §1
# [12] = biological target: T7, ETV3L (Homo sapiens, UniProt Q6ZN32 1-361); settings: protein: recombinant; tags: N-terminal GST; dsDNA, one strand shown
# T7 sequence: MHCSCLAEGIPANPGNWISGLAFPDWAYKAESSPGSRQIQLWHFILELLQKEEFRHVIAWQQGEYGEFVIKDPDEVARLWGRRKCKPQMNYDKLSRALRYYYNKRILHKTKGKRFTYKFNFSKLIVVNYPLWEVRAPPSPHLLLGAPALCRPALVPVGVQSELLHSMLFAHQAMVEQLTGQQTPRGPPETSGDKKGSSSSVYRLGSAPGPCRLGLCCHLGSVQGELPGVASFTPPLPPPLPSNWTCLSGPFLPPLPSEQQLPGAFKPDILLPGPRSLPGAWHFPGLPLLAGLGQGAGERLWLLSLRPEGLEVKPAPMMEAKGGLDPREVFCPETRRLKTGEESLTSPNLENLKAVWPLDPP
# How it was run: as §1
# [13] = biological target: T8, ETS2 (Homo sapiens, UniProt P15036 1-469); settings: protein: recombinant; tags: N-terminal GST; dsDNA, one strand shown
# T8 sequence: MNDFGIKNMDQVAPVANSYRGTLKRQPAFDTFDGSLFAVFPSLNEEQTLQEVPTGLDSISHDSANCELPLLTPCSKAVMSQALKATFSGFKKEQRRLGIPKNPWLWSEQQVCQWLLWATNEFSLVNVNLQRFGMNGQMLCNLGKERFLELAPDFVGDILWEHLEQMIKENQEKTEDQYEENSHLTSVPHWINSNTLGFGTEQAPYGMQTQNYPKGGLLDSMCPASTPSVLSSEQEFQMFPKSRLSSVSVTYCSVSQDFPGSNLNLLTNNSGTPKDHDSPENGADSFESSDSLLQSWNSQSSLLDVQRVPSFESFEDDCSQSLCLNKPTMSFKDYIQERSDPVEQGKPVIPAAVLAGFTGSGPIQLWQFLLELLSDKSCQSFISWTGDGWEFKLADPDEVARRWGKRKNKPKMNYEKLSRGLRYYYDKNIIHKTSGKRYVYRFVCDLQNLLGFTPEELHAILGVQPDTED
# How it was run: as §1
# [14] = biological target: T9, SPDEF (Homo sapiens, UniProt O95238 1-335); settings: protein: recombinant; tags: N-terminal GST; dsDNA, one strand shown
# T9 sequence: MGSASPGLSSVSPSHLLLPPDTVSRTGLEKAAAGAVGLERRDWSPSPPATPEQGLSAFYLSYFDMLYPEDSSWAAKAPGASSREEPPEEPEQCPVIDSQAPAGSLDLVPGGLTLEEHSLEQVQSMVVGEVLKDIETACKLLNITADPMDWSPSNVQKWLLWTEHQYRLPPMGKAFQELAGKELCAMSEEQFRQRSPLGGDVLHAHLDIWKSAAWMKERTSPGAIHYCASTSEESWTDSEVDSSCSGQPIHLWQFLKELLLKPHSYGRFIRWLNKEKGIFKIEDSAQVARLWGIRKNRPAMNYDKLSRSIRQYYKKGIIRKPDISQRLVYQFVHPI
# How it was run: as §1
# [15] = biological target: T10, ETV7 (Homo sapiens, UniProt Q9Y603 1-341); settings: protein: recombinant; tags: N-terminal GST; dsDNA, one strand shown
# T10 sequence: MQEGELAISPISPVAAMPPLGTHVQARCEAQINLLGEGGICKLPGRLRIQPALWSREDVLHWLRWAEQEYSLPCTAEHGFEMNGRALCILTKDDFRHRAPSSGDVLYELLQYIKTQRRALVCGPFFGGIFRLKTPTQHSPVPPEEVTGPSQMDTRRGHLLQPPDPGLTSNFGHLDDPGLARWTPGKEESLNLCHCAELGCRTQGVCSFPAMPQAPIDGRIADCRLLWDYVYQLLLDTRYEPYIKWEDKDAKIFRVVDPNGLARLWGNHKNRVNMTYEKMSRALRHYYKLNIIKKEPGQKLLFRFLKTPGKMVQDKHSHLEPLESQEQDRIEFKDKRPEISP
# How it was run: as §1
# [16] = biological target: T11, ELF5 (Homo sapiens, UniProt Q9UKW6-2 1-255); settings: protein: recombinant; tags: N-terminal GST; dsDNA, one strand shown
# T11 sequence: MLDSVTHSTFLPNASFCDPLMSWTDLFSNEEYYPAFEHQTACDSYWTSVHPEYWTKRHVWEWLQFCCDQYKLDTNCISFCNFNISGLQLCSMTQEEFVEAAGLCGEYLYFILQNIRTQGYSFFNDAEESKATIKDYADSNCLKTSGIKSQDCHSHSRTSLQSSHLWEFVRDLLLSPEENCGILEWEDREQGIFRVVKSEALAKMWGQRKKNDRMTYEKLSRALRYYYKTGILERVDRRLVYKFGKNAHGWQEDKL
# How it was run: as §1
# [17] = biological target: T12, ETV3 (Homo sapiens, UniProt P41162-2 1-143); settings: protein: recombinant; tags: N-terminal GST; dsDNA, one strand shown
# T12 sequence: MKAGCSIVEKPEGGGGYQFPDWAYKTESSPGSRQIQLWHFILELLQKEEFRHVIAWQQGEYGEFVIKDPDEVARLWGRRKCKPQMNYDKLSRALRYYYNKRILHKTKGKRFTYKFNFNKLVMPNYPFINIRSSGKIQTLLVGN
# How it was run: as §1
# [18] = biological target: ETV6 (Homo sapiens, UniProt P41212 1-452); settings: protein: recombinant; tags: N-terminal GST; dsDNA, one strand shown
# ETV6, sequence (P41212 whole entry): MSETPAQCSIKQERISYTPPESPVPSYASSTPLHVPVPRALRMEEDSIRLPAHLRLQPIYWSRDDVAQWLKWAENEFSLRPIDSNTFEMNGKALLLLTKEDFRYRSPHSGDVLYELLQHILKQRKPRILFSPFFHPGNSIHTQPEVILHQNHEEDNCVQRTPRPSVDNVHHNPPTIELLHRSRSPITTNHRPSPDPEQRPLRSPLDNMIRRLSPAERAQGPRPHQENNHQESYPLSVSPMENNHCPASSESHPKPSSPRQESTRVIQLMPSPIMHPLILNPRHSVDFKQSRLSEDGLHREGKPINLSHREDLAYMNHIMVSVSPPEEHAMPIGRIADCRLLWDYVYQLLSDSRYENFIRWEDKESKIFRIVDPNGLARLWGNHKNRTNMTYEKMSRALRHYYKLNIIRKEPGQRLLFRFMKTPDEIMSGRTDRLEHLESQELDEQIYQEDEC
# How it was run: as §1
sequence,measurement,setting,value
ATACTA,binding signal,[1],"1.13 fold enrichment (6-mer frequency, TF over GST control)"
same,binding signal,[2],"1.13 fold enrichment (6-mer frequency, TF over GST control)"
same,binding signal,[3],"1.34 fold enrichment (6-mer frequency, TF over GST control)"
same,binding signal,[4],"1.1 fold enrichment (6-mer frequency, TF over GST control)"
same,binding signal,[5],"1.19 fold enrichment (6-mer frequency, TF over GST control)"
same,binding signal,[6],"1.19 fold enrichment (6-mer frequency, TF over GST control)"
same,binding signal,[7],"1.14 fold enrichment (6-mer frequency, TF over GST control)"
same,binding signal,[8],"1.08 fold enrichment (6-mer frequency, TF over GST control)"
same,binding signal,[9],"1.38 fold enrichment (6-mer frequency, TF over GST control)"
same,binding signal,[10],"1.1 fold enrichment (6-mer frequency, TF over GST control)"
same,binding signal,[11],"1.09 fold enrichment (6-mer frequency, TF over GST control)"
same,binding signal,[12],"1.2 fold enrichment (6-mer frequency, TF over GST control)"
same,binding signal,[13],"1.24 fold enrichment (6-mer frequency, TF over GST control)"
same,binding signal,[14],"1.17 fold enrichment (6-mer frequency, TF over GST control)"
same,binding signal,[15],"1.14 fold enrichment (6-mer frequency, TF over GST control)"
same,binding signal,[16],"1.13 fold enrichment (6-mer frequency, TF over GST control)"
same,binding signal,[17],"1.14 fold enrichment (6-mer frequency, TF over GST control)"
same,binding signal,[18],"1.11 fold enrichment (6-mer frequency, TF over GST control)"
